The record followed here is PubChem BioAssay AID1508642 (National Center for Advancing Translational Sciences (NCATS), 2021).

The structures appear in SMILES notation. The whole screen tested about 43,000 compounds, of which about 200 (0.47%) were called active. Where a call stands in place of a potency, no number is given. Inconclusive results (about 12%) are left out. The call rests on the fitted dose curve; in most records, active means well fitted cell-killing curve with a large enough effect; inconclusive means small, poorly fitted or top-dose-only effect, or effect the other way; inactive means flat fitted curve, though single readings scatter. For the sample, actives were picked, then their nearest neighbours and some compounds at random.
Potency means the concentration at half of the fitted maximal effect.

A short description of the test: Cell viability qHTS assay in S16 Pmp22-F2sN cells. Further: nearly all actives have a fitted effect of over 65% in size. The note with it: S16 Pmp22-F2sN Schwann cells (luciferase reporters placed in the Pmp22 gene) viability, CellTiter-Glo, 24 h; series mostly up to 57.5 µM. The source says:
Assay Provider: Jim Inglese Ph.D. National Center for Advancing Translational Science, National Institutes of Health, Rockville, MD CMT is a heterogeneous group of neurological disorders that affect approximately 1 in 2,500 people. In particular, the most common form of CMT, CMT1A is genetically linked to the duplication of the PMP22 gene which leads to Schwann cell overexpression, thus manifesting itself as a typical case of dose-sensitive diseases. To identify small molecule compounds that can mediate the expression of PMP22 we developed a phenotypic assay screening strategy by utilizing genome editing techniques to construct Schwann cell lines containing novel reporter technology to monitor the transcriptional or translational regulation of PMP22. For high sensitivity we use a bioluminescent reporter system embedded in the 3' UTR of the PMP22 gene (S16(c9) Pmp22-F2sN) to identify compounds that inhibit gene expression. […] We can further discriminate the effect of all transcriptionally active molecules on PMP22 translation or stability with an assay that incorporates a short NLuc peptide (HiBiT) at the C-terminus of expressed PMP22 (S16(f8) PMP22-HiBiT) allowing alpha complementation and luminescence detection of membrane-associated PMP22 protein. These assays were screened against the NCATS Sytravon Library Collection. Miniaturization of these assays to 1536-well plate format for quantitative high throughput screening (qHTS) yielded rich data sets immediately from the qHTS assay (S16(c9) Pmp22-F2sN), when compared with data from a cell viability assay (Cell TiterGlo) to identify compounds that decreased the output signals through cellular toxicity to streamline the selection process of actives for subsequent characterization using the HiBiT assay (S16(f8) PMP22-HiBiT).
Cell viability assay in S16 Pmp22-F2sN cells PROTOCOL TABLE (format as described by Inglese J, Shamu CE and Guy RK. 2007) SEQUENCE No. (e.g., 1, 2, 3, etc.); […] (e.g., Cells, Incubation, Reagent, etc.); VALUE and DESCRIPTION. 1. Cells. Add 500-1,000 cells in 4 uL in growth media (DMEM High Glucose, No Phenol Red media + 10% heat-inactivated FBS + 1% Pen/Strep supplemented media) per well into Greiner 1536-well white/solid bottom high base, TC-treated plates. 2. Compounds. Library compounds and controls added at 23nL per well, transferred by Pin Tool. 3. Incubation. Incubate plates at 37C, 5% CO2, 95% RH for 24 h. 4. Reagent. Add 3uL CellTiter-Glo per well of Greiner 1536-well plates. 5. Incubation. Incubate plates at room temperature for 15 min., protect from light. 6. Detector. FLuc luminescence measured using CCD-based camera (Viewlux). NOTES (numbers refer to Sequence numbers above; values are from representative experiments) 6. Luminescence Read: Clear filter; Exposure = 1 sec, Gain = High, Speed = Slow, Binning = 2X REFERENCES: 1. Inglese J, Shamu CE and Guy RK, Reporting data from high throughput screening of small molecule libraries, Nature Chemical Biology, 2007, 3(8): 438-441. doi.org/10.1038/nchembio0807-438 2. Yasgar A, Shinn P, Jadhav A, Auld DS, Michael S, Zheng W, Austin CP, Inglese J and Simeonov A, Compound Management for Quantitative High-Throughput Screening. J. Assoc. Lab. Auto., 2008, 13: 79-89. doi: 10.1016/j.jala.2007.12.004
(In general: Quantitative high-throughput screening tests each substance at several concentrations.)
With `CCS(=O)(=O)N1CCc2cc(C(=O)N3CCN(c4ccccc4OC)CC3)ccc21`, the Potency result is “inactive”. Under `CCCc1cc(=O)n2[nH]c(NCc3ccc(CC)cc3)nc2n1` stands “inactive”. Under `O=C(Nc1ccc(Br)cc1)c1cc2nc(-c3ccccc3)cc(-c3ccccc3)n2n1` stands “inactive”; under `O=C(CCn1c(=O)c2ccccc2n(Cc2ccc(Cl)cc2)c1=O)NCc1ccc2c(c1)OCO2`, “inactive”; under `CCN(CC)CCNC(=O)Cn1ncc2c3ccccc3n(Cc3ccccc3C)c2c1=O`, “inactive”.

For the compound `O=C(CCC1N=C2c3ccccc3N=C(SCc3ccccc3F)N2C1=O)NCCc1ccccc1` (stereo not given), the Potency result is “inactive”. Turning to `O=C(Cn1ncn2nc(-c3cccs3)cc2c1=O)NCc1cccc(Br)c1`, the Potency entry is “inactive”. With `O=C(NC1CC(=O)N(c2ccc(F)cc2)C1)C1CCCCC1` (stereo not given) the entry was “inactive”. `Cc1ccc(C(=O)Nc2c(C(=O)NC(C)(C)C)oc3ccccc23)cc1`: the Potency result was “inactive”.

On to `CCN(CC)S(=O)(=O)c1ccc2c(c1)N(CC(=O)NCc1ccccc1)C(=O)CS2`, for which the Potency entry was “inactive”.

As for `Cc1ccc2c(=O)c(C(=O)c3ccc(Cl)cc3)cn(CC(=O)NC3CCCCC3)c2n1`, the Potency entry is “inactive”.

Turning to `CCOc1ccccc1NC(=O)Cn1c2ncccc2c(=O)n1-c1ccc(C)c(C)c1`, the Potency entry was “inactive”.

As for `CCCNC(=O)C1CCC(Cn2c(=O)c3sccc3n(Cc3ccccc3F)c2=O)CC1` (stereo not given), the Potency result is “inactive”.

For the compound `CCC(=O)N1CCc2cc(CNS(=O)(=O)c3ccc(Br)s3)ccc21`, the Potency entry was “inactive”. As to `CC(C)S(=O)(=O)c1oc(-c2ccc(F)cc2)nc1S(=O)(=O)c1ccc(F)cc1`, the Potency was 3.16 µM (active). Under `Cc1ccc2[nH]c3c(=O)n(CC(=O)NC(C)C)ncc3c2c1` stands “inactive”; under `CCOc1cc(C2C(C(=O)Nc3ccc(OC)cc3)=C(C)Nc3nc(SC)nn32)ccc1O` (stereo not given), “inactive”; under `COc1ccc(-c2nc(SCC(=O)N3CCCCC3C)n[nH]2)cc1` (stereo not given), “inactive”.

For `COc1ccc(NC(=O)Cn2c(=O)cc(C)c3c(C)nn(-c4cccc(Cl)c4C)c32)cc1OC`, the Potency result is “inactive”. With `CC(C)CC(NS(=O)(=O)c1ccc2c(c1)oc(=O)n2C)C(=O)NCc1ccccc1Cl` (stereo not given) the entry was “inactive”. Take `Cc1ccc(-c2nc(Cn3c(=O)cc(-c4ccccc4)c4c(C)nn(C)c43)c(C)o2)cc1`: the Potency result was “inactive”.

`COc1ccc(C2=CC(c3ccccc3Cl)n3nc(-c4ccc(Cl)cc4)nc3N2)cc1` (stereo not given): the Potency entry was “inactive”. With `CCOc1ccccc1CNCc1c(C(=O)O)c(C)n(Cc2ccc(C)cc2)c1C` the entry was “inactive”; with `CCOC(=O)C1CCN(S(=O)(=O)c2ccc3c(c2)N(C)C(=O)CC(=O)N3C)CC1`, “inactive”. With `Cc1c2cnn(-c3ccccc3)c(=O)c2c(C)n1C(C)C(=O)Nc1ccc(Br)cc1F` (stereo not given) the entry was “inactive”; with `O=C(CSc1oc(-c2ccc(F)cc2)nc1S(=O)(=O)c1ccc(Br)cc1)NC1CCCCC1`, “inactive”; with `O=C(COc1ccccc1)OCc1cc(=O)n2nc(-c3cccs3)sc2n1`, “inactive”.

With `CCOc1ccc(N(Cc2ccccc2)C(=O)c2nc(S(C)(=O)=O)ncc2Cl)cc1`, the Potency was 3.55 µM (active). With `COc1ccc(C)cc1NC(=O)C(=O)NCCc1sc(-c2cccc(C)c2)nc1C`, the Potency entry was “inactive”. Take `CC(C)(C)OC(=O)N1CCC(c2c(C(=O)NCCc3ccsc3)cnn2-c2ccc(F)cc2F)CC1`: the Potency entry is “inactive”. Under `COc1ccccc1CNc1ccc(-c2nc(-c3ccccc3C)no2)cc1[N+](=O)[O-]` stands “inactive”; under `COc1ccccc1CNC(=O)NCc1noc2ccc(C)cc12`, “inactive”; under `CCOc1ccc(C(=O)c2cn(Cc3ccccc3OC)c3ccc(F)cc3c2=O)cc1`, “inactive”. Turning to `CCN(CC)S(=O)(=O)c1ccc2c(c1)nc(CN(C)C(=O)Nc1ccc(Cl)cc1)n2C`, the Potency result is “inactive”. For `Cc1cc(C)c2oc(C(=O)Nc3ccc(S(=O)(=O)N4CCCCCC4)cc3)cc(=O)c2c1`, the Potency entry was “inactive”. Under `CCN(CCCNC(=O)c1cc2cc3cc(OC)ccc3nc2s1)c1ccccc1` stands “inactive”.

`Cc1ccc(O)c(NC(=O)CCS(=O)(=O)c2nc(-c3ccc4c(c3)OCO4)cc(C(F)(F)F)n2)c1`: the Potency entry is “inactive”. Turning to `COc1cc2nc(SCc3ccc(F)cc3)n3nc(CCn4c(C)nc5ccccc54)nc3c2cc1OC`, the Potency result was “inactive”. On to `CCCNC(=O)CCC(=O)N1Cc2ccccc2Oc2ncccc21`, for which the Potency entry is “inactive”.

Consider `COc1cccc(CNC(=O)c2ccc3c(c2)N(Cc2ccc(C(F)(F)F)cc2)C(=O)c2ccccc2S3)c1OC`, for which the Potency entry was “inactive”.

For `CCOc1ccc(OCC)c(NC(=O)CN(c2ccc(C)cc2)S(=O)(=O)c2c(C)n[nH]c2C)c1`, the Potency entry is “inactive”. Under `Cc1cccc(-n2ccnc2SCC(=O)Nc2cccc3ccccc23)c1C` stands “inactive”. Under `Cc1cc(C)c(NC(=O)c2cc3sc(Cl)cc3n2C)c(C)c1` stands “inactive”; under `CCOCCn1ccc2c(OCC(=O)NCc3ccc(C)cc3)cccc2c1=O`, “inactive”. Regarding `CCCN(CCC)CCNC(=O)c1ccc2c(c1)NC(=O)C(CS(=O)(=O)Cc1cccc(Br)c1)N2` (stereo not given), the Potency entry was “inactive”. With `Cc1ccc2c(c1)N(C(=O)CCC(=O)NCc1ccccc1F)CC(C)O2` (stereo not given) the entry was “inactive”; with `CCCCCn1c(CCNC(=O)c2ccc(F)cc2)nc2ccccc21`, “inactive”. With `CCc1c(C)sc(NC(=O)C2c3ccccc3Oc3ccccc32)c1C(=O)OC(C)C` the entry was “inactive”. Under `Cc1ccc(-c2nc(S(=O)(=O)c3ccc(C)cc3)c(N3CCCCCC3)o2)cc1` stands “inactive”; under `Cc1c(-c2cccc(NC(=O)C(C)(C)C)c2)nc2ncccn12`, “inactive”; under `COc1ccc(C2c3c(oc4ccccc4c3=O)C(=O)N2Cc2ccc3c(c2)OCO3)cc1` (stereo not given), “inactive”. Take `COc1cc(C(=O)N2CCN(C(=O)COc3cccc(C)c3)CC2)cc(OC)c1OC`: the Potency result is “inactive”. Take `CCOc1ccc(N(Cc2ccccc2)C(=O)c2nc(SCC)ncc2Cl)cc1`: the Potency result was “inactive”. Regarding `COc1ccc(S(=O)(=O)n2nc(C)c(S(=O)(=O)N3CCCCCC3)c2C)cc1`, the Potency result is “inactive”. Consider `O=C(NCc1ccc(F)cc1)c1ccc(Cn2c(SCc3ccc(F)cc3)nc3cccnc32)cc1`, for which the Potency entry was “inactive”. With `CCCCN(C)c1nnc(NC(=O)Nc2ccc(Br)c(C)c2)s1` the entry was “inactive”; with `Cc1cccc(Cn2c(CN3CCC(C(=O)NCc4ccccc4Cl)CC3)cc3ccccc32)c1`, “inactive”.

`Cc1ccc(OCC(=O)Nc2ccc(Cl)c(-c3nc4ccccc4[nH]3)c2)cc1C`: the Potency entry was “inactive”.

Turning to `O=C(CSc1n[nH]c(-c2ccccc2)n1)N1CCCCC1`, the Potency entry was “inactive”. With `Cc1cccc(-n2ncc(C(=O)N3CCC(C)CC3)c2C2CCN(C(=O)OC(C)(C)C)CC2)c1` the entry was “inactive”.
